Results taken from the supplement of paper PMC11383364.
± gives the standard deviation of the averaged measurements.

The molecules below were run on SUM149 (assay: percent difference in area under dose-response curve of relative cell number, RPMI vs HPLM; higher = drug relatively more effective in HPLM than RPMI (negative = less effective in HPLM)). Conditions: treatment time: 72 h; dose range: 10-point, 1 nM to 20 µM; media compared: RPMI vs HPLM.
`Cc1[nH]c(/C=C2\C(=O)Nc3ccc(S(=O)(=O)N(C)c4cccc(Cl)c4)cc32)c(C)c1C(=O)N1CCN(C)CC1` was tested, and the “percent difference in area under dose-response curve” value (from here on “percent difference in area”) was -9.77%.
`O=C(Nc1c[nH]nc1-c1nc2ccc(CN3CCOCC3)cc2[nH]1)NC1CC1` was tested, and the “percent difference in area” value was -10.6%.
In the case of `CC1=C(/C=C/C(C)=C/C=C/C(C)=C\C(=O)O)C(C)(C)CCC1` [Isotretinoin], the “percent difference in area” value is reported as -4.74%.
With `CC(C)(C)c1ccc(S(=O)(=O)NCc2ccc(C(=O)Nc3cccnc3)cc2)cc1` the “percent difference in area” value was -12.4%.
For `NC1(c2ccc(-c3nc4ccn5c(=O)[nH]nc5c4cc3-c3ccccc3)cc2)CCC1`, the “percent difference in area” value was 0.884%.
`Nc1nc(Cl)nc2c1ncn2[C@H]1C[C@H](O)[C@@H](CO)O1` [Cladribine] was tested, and the “percent difference in area” value was -12.6 ± 2.1%.
`CC(C)(C)c1cc(NC(=O)Nc2ccc(-c3cn4c(n3)sc3cc(OCCN5CCOCC5)ccc34)cc2)no1` [Quizartinib] was tested, and the “percent difference in area” value was -0.334%.
`C=CCc1cccc(/C=N/NC(=O)CN2CCN(Cc3ccccc3)CC2)c1O` was tested, and the “percent difference in area” value was -12.9%.
`CN1CCN(CCOc2cc(OC3CCOCC3)c3c(Nc4c(Cl)ccc5c4OCO5)ncnc3c2)CC1` [Saracatinib] was tested, and the “percent difference in area” value was 14.3%.
`Cc1cc(/C=C/c2ccc3cc(N(C)C)ccc3[n+]2C)c(C)n1-c1ccccc1` [Pyrvinium_pamoate] was tested, and the “percent difference in area” value was -34.5%.
For `Cc1ccc(NC(=O)c2ccc(CN3CCN(C)CC3)cc2)cc1Nc1nccc(-c2cccnc2)n1` [Imatinib], the “percent difference in area” value was -5.87%.
With `COc1c(C)cnc(Cn2cnc3c(Cl)nc(N)nc32)c1C` the “percent difference in area” value was -26.2%.
With `NC(=O)Nc1cc(-c2cccc(F)c2)sc1C(=O)N[C@H]1CCCNC1` the “percent difference in area” value was -2.68%.
With `Cn1cnc2c(F)c(Nc3ccc(Br)cc3Cl)c(C(=O)NOCCO)cc21` the “percent difference in area” value was -3.35%.
`CC1(C)C=C(CN2C/C(=C\c3ccc(F)cc3)C(=O)/C(=C/c3ccc(F)cc3)C2)C(C)(C)N1O` was tested, and the “percent difference in area” value was 2.04%.
With `CSc1cccc(Nc2ncc3cc(-c4c(Cl)cccc4Cl)c(=O)n(C)c3n2)c1` the “percent difference in area” value was 11.7%.
In the case of `COc1c(C)c2c(c(O)c1C/C=C(\C)CCC(=O)OCCN1CCOCC1)C(=O)OC2` [Mycophenolate_mofetil], the “percent difference in area” value is reported as -4.5%.
With `Nc1nccc(Oc2ccc(NC(=O)c3c[nH]cc(-c4ccc(F)cc4)c3=O)cc2F)c1Cl` the “percent difference in area” value was -4.65%.
`CC(C)C[C@H](NC(=O)[C@H](Cc1ccccc1)NC(=O)c1cnccn1)B(O)O` [Bortezomib] was tested, and the “percent difference in area” value was -29.8%.
In the case of `Cc1c(NC(=O)OC[C@@H]2COCCN2)cn2ncnc(Nc3ccc4c(cnn4Cc4cccc(F)c4)c3)c12`, the “percent difference in area” value is reported as 3.34%.
With `CS(=O)(=O)N1CCN(Cc2cc3nc(-c4cccc5[nH]ncc45)nc(N4CCOCC4)c3s2)CC1` the “percent difference in area” value was -4.07%.
With `NC(=O)Nc1sc(-c2ccc(F)cc2)cc1C(N)=O` the “percent difference in area” value was 6.37%.
`Nc1ccc(-c2ccc3ncc4ccc(=O)n(-c5cccc(C(F)(F)F)c5)c4c3c2)cn1` [Torin_2] was tested, and the “percent difference in area” value was -2.02%.
With `CC(=O)O[C@@]12CO[C@@H]1C[C@H](O)[C@@]1(C)C(=O)[C@H](O)C3=C(C)[C@@H](OC(=O)[C@H](O)[C@@H](NC(=O)OC(C)(C)C)c4ccccc4)C[C@@](O)([C@@H](OC(=O)c4ccccc4)[C@H]21)C3(C)C` [Docetaxel] the “percent difference in area” value was -42.7%.
In the case of `Cc1ccc(NC(=O)c2cccc(C(C)(C)C#N)c2)cc1Nc1ccc2ncn(C)c(=O)c2c1`, the “percent difference in area” value is reported as -22.2%.
For `Oc1nc(-c2ccc(C(F)(F)F)cc2)nc2c1CSCC2`, the “percent difference in area” value was -0.882%.
For `Cn1cc(C2=C(c3ccc(Cl)cc3Cl)C(=O)NC2=O)c2ccccc21`, the “percent difference in area” value was -0.391%.
In the case of `CCn1c(-c2nonc2N)nc2c(C#CC(C)(C)O)ncc(OC[C@H]3CCCNC3)c21`, the “percent difference in area” value is reported as 4.22%.
`Cc1ccc(C(=O)Nc2ccc(CN3CCN(C)CC3)c(C(F)(F)F)c2)cc1C#Cc1cnc2cccnn12` [Ponatinib] was tested, and the “percent difference in area” value was 16.9%.
In the case of `COc1cc(F)c(F)c(Nc2ccc(I)cc2F)c1NS(=O)(=O)C1(C[C@H](O)CO)CC1` [Refametinib], the “percent difference in area” value is reported as -9.94%.
For `O=C1c2c(O)ccc(O)c2C(=O)c2c(NCCNCCO)ccc(NCCNCCO)c21` [Mitoxantrone_HCl], the “percent difference in area” value was -32.7%.
In the case of `O=C(Cc1ccc(-c2ccc(OCCN3CCOCC3)cc2)cn1)NCc1ccccc1`, the “percent difference in area” value is reported as -13.1%.
For `CC1=CC(=O)c2ccccc2C1=O` [Menadione], the “percent difference in area” value was -3.63%.
`CNCc1ccc(-c2[nH]c3cc(F)cc4c3c2CCNC4=O)cc1` [Rucaparib] was tested, and the “percent difference in area” value was -14.3%.
